Each structure is given as a SMILES string. In all, about 3,600 compounds went through this assay and about 100 (2.8%) were called active.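 Rule for the calls: active = inhibition above 30% at one or more concentrations, seen consistently on every test date; inconclusive = results that disagree between repeat test dates; inactive = the rest.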 Only a sample is shown.

By IC50 is commonly meant the midpoint of a concentration-inhibition curve.

This test in a line: biotin-GST/anti-GST TR-FRET signal inhibitors, dose response, artefact control for Vif-APOBEC3G degradation inhibitor project, biochemical (AID 1117362).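 Note: biotinylated GST protein used in place of GST-Vif 1-94 and biotin-A3G peptide; detects fluorescence quenchers or blockers of GST binding to anti-GST antibody.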 Particulars: TR-FRET counter screen; series mostly up to 100 µM.
As for `C=CC(=O)N1C/C(=C/c2ccc(F)cc2)C(=O)/C(=C\c2ccc(F)cc2)C1`, the IC50 result is “inactive”. As for `Cc1nc2cc(N=NC3=C(O)CCCC3=O)ccc2s1`, the IC50 entry was “inactive”.

Regarding `O=S(=O)(Nc1nccs1)c1ccc(Nc2nnc(-c3ccccc3)c3ccccc23)cc1`, the IC50 result is “inactive”. Consider `COc1ccccc1C1C=C(c2ccc(C)cc2)Nc2nnnn21` (stereo not drawn), for which the IC50 result was “inactive”. To `CCOc1ccc(-n2c(Cc3cc(=O)[nH]c(=O)[nH]3)nnc2SCC(=O)NC2CCCC2)cc1` belongs “inactive”. Take `COC(=O)c1ccc(C)c(NC(=O)CCSc2ccccc2)c1`: the IC50 result was “inactive”. For the compound `CSc1nc(N(CCO)CCO)c2sc3nc(-c4ccco4)c4c(c3c2n1)CCC4`, the IC50 entry is “inactive”. To `CCOC(=O)c1c(C)oc2c1c(C=NCc1ccccn1)c(O)c1ccccc12` belongs “inactive”; to `O=C(c1ccco1)N1CCN(C(c2ccccn2)c2nnnn2C2CCCC2)CC1` (stereo not drawn), “inactive”; to `Cc1cc(S(=O)(=O)N(Cc2ccccn2)Cc2ccco2)ccc1-n1cnnn1`, “inactive”. As to `O=C(CCCCCN1C(=O)CCC1=O)Nc1ccc(Cl)c(C(F)(F)F)c1`, the IC50 result is “inactive”. Take `O=C(c1cc2n(n1)C(C(F)(F)F)CC(c1ccco1)N2)N1CCc2ccccc2C1` (stereo not drawn): the IC50 result was “inactive”. For `O=C(NC1CCCC1)C(c1ccco1)N(Cc1ccccc1)C(=O)c1csnn1` (stereo not drawn), the IC50 entry was “inactive”. With `CCOC(=O)C1CCN(C(c2cccs2)c2sc3nc(C)nn3c2O)CC1` (stereo not drawn) the entry was “inactive”; with `COC(=O)C1=C(N)OC2=C(C(=O)CCC2)C1c1cccs1` (stereo not drawn), “inactive”.

On to `CC1CCCN(C(=O)CN2CCN(C(=O)c3ccco3)CC2)C1` (stereo not drawn), for which the IC50 result was “inactive”. With `COc1ccccc1/C=C(/CC(=O)NCc1ccccc1)c1nc2ccccc2s1`, the IC50 entry was “inactive”. With `CCOc1ccc(-n2c(Cc3cc(=O)[nH]c(=O)[nH]3)nnc2SCC(N)=O)cc1`, the IC50 result was “inactive”. To `O=C(O)c1ccc(Cl)c2c1C1C=CCC1C(c1ccccn1)N2` (stereo not drawn) belongs “inactive”. For `CCOC(=O)c1cnn2c(N)c(C#N)nnc12`, the IC50 result was “inactive”. As for `O/N=C1\CCC\C1=C/c1ccco1`, the IC50 result is “inactive”. As for `Cc1onc(-c2c(F)cccc2Cl)c1C(=O)Nc1nnc(C2CC2)s1`, the IC50 entry was “inactive”.

Turning to `Cc1ccc(C)c(-n2c(Cc3cc(=O)[nH]c(=O)[nH]3)nnc2SC(C)C)c1`, the IC50 entry was “inactive”. Take `Cc1ccc(C(=O)Nc2ccc(O)c(C(=O)O)c2)o1`: the IC50 result is “inactive”. For `O=C1NC(=S)N/C1=C/c1ccc(-c2c(Br)cc([N+](=O)[O-])cc2Br)o1`, the IC50 entry is “inactive”. To `COC(=O)CSc1nnc(CNC(=O)Cc2ccccc2)n1C` belongs “inactive”; to `CCOC(=O)c1sc2nc(CC(=O)OC)nc(NCc3ccco3)c2c1C`, “inactive”. As for `COc1ccc(-c2nc3oc4cc(OC)ccc4c(=O)c3c(=O)n2Cc2ccco2)cc1`, the IC50 entry is “inactive”. `O=C(O)Cc1ccc(N=Nc2c(O)c(C(=O)O)cc3ccccc23)cc1`: the IC50 result is “inactive”. On to `O=C(COC(=O)c1c2c(nc3ccccc13)/C(=C\c1ccco1)CC2)NC1CCCC1`, for which the IC50 result is “inactive”. With `CC(C)c1ccc(/C=C/C(=O)N2CCc3ccccc3C2)cc1` the entry was “inactive”; with `CC(=O)OC1COC(n2ccc3ccccc32)C(OC(C)=O)C1OC(C)=O` (stereo not drawn), “inactive”; with `COc1ccccc1NC(=O)CSc1nnc(Cc2cc(=O)[nH]c(=O)[nH]2)n1-c1ccccc1`, “inactive”. To `c1cncc(-c2csc(NCc3ccco3)n2)c1` belongs “inactive”; to `CCC(=O)N1N=C(c2ccc(NS(C)(=O)=O)cc2)CC1c1ccc(C)cc1` (stereo not drawn), “inactive”; to `COC(=O)C1=C(C)NC(=O)/C1=C\c1cccs1`, “inactive”.

Take `CC1(c2ccc3noc(-c4ccccc4)c3c2)OCCO1`: the IC50 entry is “inactive”. As for `Cn1nc(-c2ccc(Cl)cc2)c2cc(C(=O)N3CCN(c4ccccc4)CC3)sc21`, the IC50 entry is “inactive”. As for `COCCCNC(=O)/C(C#N)=C/c1ccc(OCC(=O)O)c(OC)c1`, the IC50 entry is “inactive”.

For `CCOc1cc(N2CCOCC2)c(OCC)cc1NS(=O)(=O)c1ccc(Cl)s1`, the IC50 entry is “inactive”.

On to `Cc1cc(C)nc(N/N=C/C2=C(N3CCOCC3)C(=C\c3ccc(Cl)cc3)/CC2)n1`, for which the IC50 result was “inactive”. `CCOC(=O)N1CCN(C(=O)c2ccc3c(SCC(=O)O)c4c(nc3c2)CCC4)CC1`: the IC50 entry was “inactive”. `COC(=O)COc1ccc(S(=O)(=O)Nc2cc(OC)ccc2OC)cc1`: the IC50 result is “inactive”.

For `O=C(O)/C=C/C(=O)Nc1cccnc1`, the IC50 result is “inactive”. Regarding `Cc1ccccc1NC(=O)c1c(C)[nH]c(=S)c(C#N)c1-c1ccco1`, the IC50 result is “inactive”.

Regarding `CCCCn1c(=NC(=O)c2cccnc2)c(C#N)cc2c(=O)n3cccc(C)c3nc21`, the IC50 result was “inactive”. On to `Cc1nc2ncccn2c1-c1csc(NCc2ccco2)n1`, for which the IC50 result is “inactive”. Regarding `Cc1noc(/C=C/c2ccco2)c1S(=O)(=O)N1CCC(C(=O)N2c3ccccc3CC2C)CC1` (stereo not drawn), the IC50 entry was “inactive”. Consider `c1ccc2c(c1)CCCN2Cc1nnc2n1CCCCC2`, for which the IC50 entry is “inactive”. With `Cc1ccc(-n2c(C)cc(C(=O)OCC(=O)N(CC(C)C)C3CCS(=O)(=O)C3)c2C)cc1` (stereo not drawn) the entry was “inactive”. With `CNc1c(C(=O)O)ccc2c1C(=O)c1ccccc1C2=O`, the IC50 entry is “inactive”. Regarding `CC(=C/c1ccco1)/C=N/NC(=O)Cc1cccn1C`, the IC50 entry is “inactive”. With `COCc1cc(C)nc(NCCO)c1C#N` the entry was “inactive”; with `CC(=O)Nc1ccc(S(=O)(=O)NCCSCc2ccco2)cc1`, “inactive”; with `O=C(Cc1ccccc1)NC(Nc1ccccc1)C(Cl)(Cl)Cl` (stereo not drawn), “inactive”.

Consider `CC(=O)C1=C(C)NC(C)=C(C(C)=O)C1c1cccs1`, for which the IC50 entry is “inactive”. For `COc1ccc(CCNC(=O)CN2CCCc3ccccc32)cc1OC`, the IC50 entry is “inactive”. Consider `CCc1ccc2nc(N3CCN(C)CC3)c(C#N)cc2c1`, for which the IC50 result was “inactive”. In the case of `COc1ccc(OC)c(C2C(C(=O)Nc3ccc(F)cc3)=C(C)Nc3nc(CCCO)nn32)c1` (stereo not drawn), the IC50 result was “inactive”. On to `COc1ccc(-c2ccc(C#N)c(SCC(=O)Nc3sc4c(c3C#N)CCC4)n2)cc1OC`, for which the IC50 result was “inactive”. As to `COc1ccc2ccccc2c1C1CC(=O)N2CN(Cc3ccco3)CSC2=C1C#N` (stereo not drawn), the IC50 entry is “inactive”. To `COc1cc(CC(=O)OCC(=O)Nc2cccc([N+](=O)[O-])c2)cc(OC)c1OC` belongs “inactive”; to `CCOC(=O)Cn1nnnc1C(C(C)C)N(Cc1cc2c(C)cc(C)cc2[nH]c1=O)C1CCCC1` (stereo not drawn), “inactive”.

`O=C(COC(=O)/C=C/c1ccco1)Nc1ncc(C(F)(F)F)cc1Cl`: the IC50 result is “inactive”. For the compound `CCOC(=O)C1=C(c2ccccc2)N=c2s/c(=C\c3ccco3)c(=O)n2C1c1cccs1` (stereo not drawn), the IC50 result was “inactive”. Turning to `Cc1ccc(N(CC(=O)NCCSCc2ccco2)S(=O)(=O)c2ccc(F)cc2)cc1`, the IC50 entry was “inactive”. To `CCOC(=O)c1cc2cc(F)ccc2nc1C` belongs “inactive”; to `O=C1C2C3CCCC3=C3CCCC3C2C(=O)N1c1ccccc1` (stereo not drawn), “inactive”.

The values are drawn from PubChem BioAssay AID1117362 (Southern Research Institute, 2015).
